PubChem BioAssay (EPA / NIEHS)
Where “and” joins values, the source holds several entries; their conditions need not be identical. Identical values can stand only once. Records with an inconclusive call do not appear. Calls of active or inactive are those of the source. How the source made its calls: active means hit-call score of the fitted dose curve at least 0.9, where 1 is the maximum; inconclusive means response in the unintended direction; inactive means score below 0.9.

The compounds below were run against human Peripheral-type Benzodiazepine Receptor (PBR), TSPO (gene 706) (UniProt P30536) (assay: NVS_MP_hPBR: NovaScreen (NVS) Membrane Protein Assay for human Peripheral-type Benzodiazepine Receptor (PBR) (AID 2283331)).
Sequence of human Peripheral-type Benzodiazepine Receptor (PBR), TSPO (gene 706) (P30536 whole entry, looked up): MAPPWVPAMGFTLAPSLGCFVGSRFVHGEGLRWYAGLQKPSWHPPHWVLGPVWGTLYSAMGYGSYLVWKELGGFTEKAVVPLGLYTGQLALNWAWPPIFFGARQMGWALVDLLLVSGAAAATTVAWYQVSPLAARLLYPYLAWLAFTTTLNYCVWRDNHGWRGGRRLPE
Method: NVS_MP_hPBR is a biochemical, single-readout assay that uses extracted gene-proteins from Human colonic cell membranes in a tissue-based cell-free assay. Measurements were taken 1 hour after chemical dosing in a 48-well plate.NVS_MP_hPBR is one of one assay component(s) measured or calculated from the NVS_MP_hPBR assay. It is designed to make measurements of radioligand binding, a form of binding reporter, as detected with scintillation counting signals by Filter-based radiodetection technology.Data from the assay component NVS_MP_hPBR was analyzed into 1 assay endpoint. This assay endpoint, NVS_MP_hPBR, was analyzed in the positive analysis fitting direction relative to DMSO as the negative control and baseline of activity. Using a type of binding reporter, loss-of-signal activity can be used to understand changes in the binding as they relate to the gene TSPO. Furthermore, this assay endpoint can be referred to as a primary readout, because the performed assay has only produced 1 assay endpoint. To generalize the intended target to other relatable targets, this assay endpoint is annotated to the transporter intended target family, where the subfamily is cholesterol transporter.
Binding assays used specific radioligands (tritiated, iodinated) with non-radioactive competitive displacement ligands in agonist or antagonist protocols (as indicated) and various reference compounds and inhibitors to titrate specific binding to receptors and transporters. Most enzyme assays (CYPs, kinases, phosphatases, proteases, HDACs) used recombinant protein and specific substrates (fluorescence mostly, some colorimetric and radioactive) and inhibitors, followed by a biochemical separation of substrate and product. All assays for the biochemical HTS were initially run in duplicate at a single concentration (10 uM for CYP450 assays and 25 uM for all others). […] Each assay was run with positive and negative controls, and concurrent controls on every plate. The follow-up (secondary) screen tested active chemical-pairs in concentration series, as well as a few additional assays not tested in the primary screen, some selected negative inactives, and several cases re-run in the concentration series for confirmatory purposes.

Structure (SMILES)	AC50	outcome
C=C(C)[C@H]1CC=C(C)C(=O)C1	25 µM (active)	–
CCCCCCCCCCCCCCCC(=O)OC/C=C(C)/C=C/C=C(C)/C=C/C1=C(C)CCCC1(C)C	41.1 µM (active)	–
CCOc1ccc(N=Nc2ccc(C=Cc3ccc(N=Nc4ccc(OCC)cc4)cc3S(=O)(=O)O)c(S(=O)(=O)O)c2)cc1	0.00187 µM (active)	–
Cc1ccc(S(=O)(=O)Oc2ccc(N=Nc3ccc(-c4ccc(N=Nc5c(O)ccc6cc(S(=O)(=O)O)cc(S(=O)(=O)O)c56)c(C)c4)cc3C)cc2)cc1	0.0489 µM (active)	–
O=C1OC[C@H](Cc2cccc(O)c2)[C@H]1Cc1cccc(O)c1	8.4 µM (active) and 3.26 µM (active)	–
CN(C)C(=O)Nc1ccc(Oc2ccc(Cl)cc2)cc1	2.91 µM (active)	–
CS(=O)(=O)OCCCCOS(C)(=O)=O	–	inactive
COc1ccc(CCN2CCC(Nc3nc4ccccc4n3Cc3ccc(F)cc3)CC2)cc1	–	inactive
Cc1cc(=O)oc2cc(N(C)C)ccc12	6.09 µM (active)	–
c1ccc(Oc2ccccc2)cc1	–	inactive
CCCCC(CC)COC(=O)c1ccc(O)cc1 (configuration not stated)	2.71 µM (active)	–
Nc1ccc2cc(S(=O)(=O)O)cc(O)c2c1N=Nc1ccccc1C(F)(F)F	1.16 µM (active)	–
CCCCN(CCCC)C(=O)N(CCCC)CCCC	20.6 µM (active)	–
CC(C)(C)CC(C)(C)c1ccc(OCCOCC[N+](C)(C)Cc2ccccc2)cc1	–	inactive
Cc1cc(CCC(=O)OCCOCCOCCOC(=O)CCc2cc(C)c(O)c(C(C)(C)C)c2)cc(C(C)(C)C)c1O	0.721 µM (active)	–
C=CC(=O)OCCCC	–	inactive
COc1ccc(N=Nc2cc(C)c(N=Nc3ccc(S(=O)(=O)O)cc3)cc2OC)cc1	2.05 µM (active)	–
